The supplement of paper PMC11732987, “Enantioselective OTUD7B fragment discovery through chemoproteomics screening and high-throughput optimisation” (Communications Chemistry, 2025)

How the values were obtained:
Test in all cases: log2 ratio of Biotin-Ahx-Ub-VS probe labelling (fragment/DMSO); higher = less target engagement (more negative = stronger competition), active = hit call of the paper (q ≤ 0.05, log2 ratio ≤ -1)
Settings in all cases: compound concentration: 200 uM; treatment time: 3 h
USP42 = target: T1, USP42 (UniProt Q9H9J4)
T1 sequence (whole entry): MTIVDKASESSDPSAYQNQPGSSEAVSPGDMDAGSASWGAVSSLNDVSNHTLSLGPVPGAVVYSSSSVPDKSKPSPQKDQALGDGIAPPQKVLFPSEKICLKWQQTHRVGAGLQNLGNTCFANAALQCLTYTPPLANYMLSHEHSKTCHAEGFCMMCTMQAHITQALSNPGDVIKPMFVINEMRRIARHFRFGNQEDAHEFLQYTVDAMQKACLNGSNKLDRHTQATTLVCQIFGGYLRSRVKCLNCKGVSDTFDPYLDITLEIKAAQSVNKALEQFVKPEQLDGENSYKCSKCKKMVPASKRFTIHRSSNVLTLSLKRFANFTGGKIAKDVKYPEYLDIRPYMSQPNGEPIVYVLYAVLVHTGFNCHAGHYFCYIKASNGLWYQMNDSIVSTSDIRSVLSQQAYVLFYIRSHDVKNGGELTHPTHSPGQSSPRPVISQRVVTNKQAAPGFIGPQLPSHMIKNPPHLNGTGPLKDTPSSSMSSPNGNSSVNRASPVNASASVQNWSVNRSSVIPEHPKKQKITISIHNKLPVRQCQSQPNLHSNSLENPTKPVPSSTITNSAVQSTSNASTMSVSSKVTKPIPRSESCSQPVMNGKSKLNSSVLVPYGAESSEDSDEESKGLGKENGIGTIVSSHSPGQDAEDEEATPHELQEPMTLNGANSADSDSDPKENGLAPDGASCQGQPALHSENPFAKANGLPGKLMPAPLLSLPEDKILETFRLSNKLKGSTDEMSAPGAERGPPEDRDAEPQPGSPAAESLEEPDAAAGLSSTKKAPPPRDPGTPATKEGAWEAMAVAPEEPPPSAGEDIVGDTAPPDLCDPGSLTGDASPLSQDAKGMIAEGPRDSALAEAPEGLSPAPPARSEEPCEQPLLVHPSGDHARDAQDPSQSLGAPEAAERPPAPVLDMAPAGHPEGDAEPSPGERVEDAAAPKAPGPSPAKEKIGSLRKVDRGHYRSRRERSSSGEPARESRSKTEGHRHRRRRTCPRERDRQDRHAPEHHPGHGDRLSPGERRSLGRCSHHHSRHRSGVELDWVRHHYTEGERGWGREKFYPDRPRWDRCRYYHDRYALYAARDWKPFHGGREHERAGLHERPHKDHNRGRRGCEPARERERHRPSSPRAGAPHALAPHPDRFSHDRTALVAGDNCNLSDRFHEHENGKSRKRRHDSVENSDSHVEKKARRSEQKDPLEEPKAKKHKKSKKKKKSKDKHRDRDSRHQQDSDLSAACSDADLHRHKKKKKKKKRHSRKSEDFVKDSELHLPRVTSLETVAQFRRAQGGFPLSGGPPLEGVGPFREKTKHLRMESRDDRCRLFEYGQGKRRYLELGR
Procedure, shortened: (§1)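 Labelling with Biotin-Ahx-Ub-VS (0.5 µM final, 1 h) followed a 3 h triplicate treatment of HEK293T lysate (495 µg per sample, Tris/CHAPS/IGEPAL buffer with protease inhibitors) with fragment at 200 µM or vehicle. Labelled DUBs were NeutrAvidin-enriched, digested with LysC and trypsin, and run by diaPASEF LC-MS/MS. The values, average log2 fragment/vehicle ratios by unpaired t-test, come from global-median-normalised Spectronaut label-free quantities. Proteins with ≥2 unique peptides were used.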

USP46 = USP46 (UniProt P62068)
Chain of USP46 (P62068 whole entry): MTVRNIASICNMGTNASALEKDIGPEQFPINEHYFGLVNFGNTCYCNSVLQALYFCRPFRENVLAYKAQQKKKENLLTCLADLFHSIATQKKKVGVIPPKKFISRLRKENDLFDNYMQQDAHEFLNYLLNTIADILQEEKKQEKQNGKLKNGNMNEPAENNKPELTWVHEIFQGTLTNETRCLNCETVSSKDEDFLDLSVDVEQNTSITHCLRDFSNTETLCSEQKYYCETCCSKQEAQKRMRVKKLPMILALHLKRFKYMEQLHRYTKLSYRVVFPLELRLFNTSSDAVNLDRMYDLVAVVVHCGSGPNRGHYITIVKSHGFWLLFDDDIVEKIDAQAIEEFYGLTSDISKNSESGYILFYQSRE
Procedure, shortened: as §1

USP47 = target: T2, USP47 (UniProt Q96K76)
T2 sequence (whole entry): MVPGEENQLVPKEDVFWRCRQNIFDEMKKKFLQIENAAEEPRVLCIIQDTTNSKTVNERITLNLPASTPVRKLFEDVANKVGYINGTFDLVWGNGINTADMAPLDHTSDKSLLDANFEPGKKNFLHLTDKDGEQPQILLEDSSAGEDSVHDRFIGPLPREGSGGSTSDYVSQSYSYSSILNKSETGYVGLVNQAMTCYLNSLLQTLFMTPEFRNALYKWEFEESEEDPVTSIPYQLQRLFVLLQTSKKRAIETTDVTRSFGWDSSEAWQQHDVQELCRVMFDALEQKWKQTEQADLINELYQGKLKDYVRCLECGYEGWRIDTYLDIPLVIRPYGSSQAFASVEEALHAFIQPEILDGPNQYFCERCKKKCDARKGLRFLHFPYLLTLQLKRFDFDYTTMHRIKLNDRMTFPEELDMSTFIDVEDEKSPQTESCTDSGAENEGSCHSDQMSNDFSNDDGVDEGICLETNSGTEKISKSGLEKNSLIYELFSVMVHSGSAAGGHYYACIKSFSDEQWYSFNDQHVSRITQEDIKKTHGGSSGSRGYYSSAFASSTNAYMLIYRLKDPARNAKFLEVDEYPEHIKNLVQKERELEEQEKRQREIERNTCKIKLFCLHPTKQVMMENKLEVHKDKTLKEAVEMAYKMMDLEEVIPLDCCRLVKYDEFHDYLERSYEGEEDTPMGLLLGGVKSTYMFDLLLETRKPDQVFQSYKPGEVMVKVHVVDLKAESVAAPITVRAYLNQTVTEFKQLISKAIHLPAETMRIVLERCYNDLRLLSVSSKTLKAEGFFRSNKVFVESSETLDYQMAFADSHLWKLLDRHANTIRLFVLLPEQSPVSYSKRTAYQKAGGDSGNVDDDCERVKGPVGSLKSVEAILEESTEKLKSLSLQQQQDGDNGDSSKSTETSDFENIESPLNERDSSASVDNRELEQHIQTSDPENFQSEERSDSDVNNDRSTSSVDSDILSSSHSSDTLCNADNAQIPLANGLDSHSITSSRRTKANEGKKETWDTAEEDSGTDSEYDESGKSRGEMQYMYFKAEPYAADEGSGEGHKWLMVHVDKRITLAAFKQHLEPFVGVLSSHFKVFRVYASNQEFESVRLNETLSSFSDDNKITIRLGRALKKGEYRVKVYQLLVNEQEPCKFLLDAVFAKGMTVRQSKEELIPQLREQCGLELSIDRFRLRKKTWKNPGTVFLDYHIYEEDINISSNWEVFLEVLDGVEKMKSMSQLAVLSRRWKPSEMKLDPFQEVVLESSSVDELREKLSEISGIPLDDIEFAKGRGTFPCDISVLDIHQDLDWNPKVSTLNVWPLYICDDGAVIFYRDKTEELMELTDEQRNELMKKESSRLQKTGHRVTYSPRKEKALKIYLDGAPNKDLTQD
Procedure, shortened: as §1

USP48 = target: T3, USP48 (UniProt Q86UV5)
T3 sequence (whole entry): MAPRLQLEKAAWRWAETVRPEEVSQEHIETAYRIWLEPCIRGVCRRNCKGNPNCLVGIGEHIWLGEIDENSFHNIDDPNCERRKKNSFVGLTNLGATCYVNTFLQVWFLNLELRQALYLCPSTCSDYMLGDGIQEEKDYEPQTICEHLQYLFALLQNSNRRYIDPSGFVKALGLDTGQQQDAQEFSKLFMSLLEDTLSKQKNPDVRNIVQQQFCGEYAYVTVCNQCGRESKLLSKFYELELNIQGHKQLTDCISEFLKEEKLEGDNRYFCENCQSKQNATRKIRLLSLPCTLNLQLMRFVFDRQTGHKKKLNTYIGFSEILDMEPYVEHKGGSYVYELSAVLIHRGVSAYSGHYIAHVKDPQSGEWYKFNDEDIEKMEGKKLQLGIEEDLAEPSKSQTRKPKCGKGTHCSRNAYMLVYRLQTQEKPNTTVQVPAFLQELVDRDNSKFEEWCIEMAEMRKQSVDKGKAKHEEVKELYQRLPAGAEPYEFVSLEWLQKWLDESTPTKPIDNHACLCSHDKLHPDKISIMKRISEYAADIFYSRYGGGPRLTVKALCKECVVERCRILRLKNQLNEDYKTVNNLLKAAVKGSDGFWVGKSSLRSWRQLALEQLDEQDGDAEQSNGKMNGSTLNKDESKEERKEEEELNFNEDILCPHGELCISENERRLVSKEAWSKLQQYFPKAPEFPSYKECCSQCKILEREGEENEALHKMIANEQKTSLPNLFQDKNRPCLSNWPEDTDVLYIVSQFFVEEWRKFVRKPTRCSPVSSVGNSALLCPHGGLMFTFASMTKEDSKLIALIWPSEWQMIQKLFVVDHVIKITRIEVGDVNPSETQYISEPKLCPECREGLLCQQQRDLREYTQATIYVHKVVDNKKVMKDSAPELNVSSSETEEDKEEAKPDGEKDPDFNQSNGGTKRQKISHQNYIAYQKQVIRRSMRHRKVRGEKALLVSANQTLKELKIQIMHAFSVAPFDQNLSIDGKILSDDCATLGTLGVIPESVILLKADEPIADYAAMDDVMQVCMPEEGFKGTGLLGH
Procedure, shortened: as §1

USP5 = target: T4, USP5 (UniProt P45974)
T4 sequence (whole entry): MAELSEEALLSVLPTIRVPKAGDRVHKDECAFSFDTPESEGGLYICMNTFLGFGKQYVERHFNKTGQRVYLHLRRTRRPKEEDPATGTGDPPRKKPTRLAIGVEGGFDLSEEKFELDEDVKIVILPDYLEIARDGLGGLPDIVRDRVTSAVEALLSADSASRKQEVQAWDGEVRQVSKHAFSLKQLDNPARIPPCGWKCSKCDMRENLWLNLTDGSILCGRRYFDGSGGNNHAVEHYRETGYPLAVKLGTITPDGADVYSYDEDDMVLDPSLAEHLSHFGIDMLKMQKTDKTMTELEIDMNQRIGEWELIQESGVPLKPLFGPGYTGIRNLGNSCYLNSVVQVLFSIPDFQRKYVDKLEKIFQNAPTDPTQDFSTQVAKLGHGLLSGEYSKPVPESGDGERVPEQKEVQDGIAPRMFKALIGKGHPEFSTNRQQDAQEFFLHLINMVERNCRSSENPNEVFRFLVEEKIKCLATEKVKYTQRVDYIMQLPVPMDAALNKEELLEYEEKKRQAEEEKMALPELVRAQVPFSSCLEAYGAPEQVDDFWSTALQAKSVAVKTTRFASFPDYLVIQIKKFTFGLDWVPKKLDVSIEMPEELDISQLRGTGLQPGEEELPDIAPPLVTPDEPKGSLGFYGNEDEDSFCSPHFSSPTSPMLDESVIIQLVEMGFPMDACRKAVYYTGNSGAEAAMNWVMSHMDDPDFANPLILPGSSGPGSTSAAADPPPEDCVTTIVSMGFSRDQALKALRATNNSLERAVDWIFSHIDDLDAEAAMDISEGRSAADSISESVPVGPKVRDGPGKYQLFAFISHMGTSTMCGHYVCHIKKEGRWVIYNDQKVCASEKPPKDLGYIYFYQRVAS
Procedure, shortened: as §1

USP54 = USP54 (UniProt Q70EL1)
Procedure, shortened: as §1

USP7 = USP7 (UniProt Q93009)
Chain of USP7 (Q93009 whole entry, looked up): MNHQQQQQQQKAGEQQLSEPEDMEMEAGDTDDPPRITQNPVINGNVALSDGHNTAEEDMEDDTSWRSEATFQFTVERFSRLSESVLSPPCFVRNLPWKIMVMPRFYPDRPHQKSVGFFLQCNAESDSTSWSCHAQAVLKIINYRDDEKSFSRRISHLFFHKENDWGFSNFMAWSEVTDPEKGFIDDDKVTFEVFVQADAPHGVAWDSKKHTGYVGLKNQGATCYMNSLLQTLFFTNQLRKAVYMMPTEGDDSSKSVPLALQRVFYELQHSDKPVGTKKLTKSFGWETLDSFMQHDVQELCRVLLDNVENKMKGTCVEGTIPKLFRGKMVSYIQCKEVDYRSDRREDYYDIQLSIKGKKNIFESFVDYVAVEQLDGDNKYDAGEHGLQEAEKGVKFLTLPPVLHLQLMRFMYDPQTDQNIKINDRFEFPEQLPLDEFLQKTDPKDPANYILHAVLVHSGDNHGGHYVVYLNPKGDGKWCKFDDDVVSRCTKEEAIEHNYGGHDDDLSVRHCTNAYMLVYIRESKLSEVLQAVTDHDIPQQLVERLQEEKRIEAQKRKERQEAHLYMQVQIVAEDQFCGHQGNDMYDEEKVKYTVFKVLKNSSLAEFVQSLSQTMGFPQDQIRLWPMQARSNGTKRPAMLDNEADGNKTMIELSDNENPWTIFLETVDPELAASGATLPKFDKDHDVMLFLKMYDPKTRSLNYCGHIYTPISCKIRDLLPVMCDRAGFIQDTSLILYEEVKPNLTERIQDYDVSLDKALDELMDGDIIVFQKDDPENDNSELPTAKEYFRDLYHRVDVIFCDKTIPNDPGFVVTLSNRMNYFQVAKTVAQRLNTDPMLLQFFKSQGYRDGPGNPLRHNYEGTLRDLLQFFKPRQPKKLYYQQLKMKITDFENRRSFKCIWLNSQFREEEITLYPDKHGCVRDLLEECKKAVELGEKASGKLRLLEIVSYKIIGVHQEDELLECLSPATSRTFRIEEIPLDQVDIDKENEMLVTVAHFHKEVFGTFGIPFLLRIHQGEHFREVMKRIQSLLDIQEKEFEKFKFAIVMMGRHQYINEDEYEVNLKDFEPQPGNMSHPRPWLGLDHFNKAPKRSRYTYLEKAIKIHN
Procedure, shortened: as §1

USP8 = target: T5, USP8 (UniProt P40818)
T5 sequence (whole entry): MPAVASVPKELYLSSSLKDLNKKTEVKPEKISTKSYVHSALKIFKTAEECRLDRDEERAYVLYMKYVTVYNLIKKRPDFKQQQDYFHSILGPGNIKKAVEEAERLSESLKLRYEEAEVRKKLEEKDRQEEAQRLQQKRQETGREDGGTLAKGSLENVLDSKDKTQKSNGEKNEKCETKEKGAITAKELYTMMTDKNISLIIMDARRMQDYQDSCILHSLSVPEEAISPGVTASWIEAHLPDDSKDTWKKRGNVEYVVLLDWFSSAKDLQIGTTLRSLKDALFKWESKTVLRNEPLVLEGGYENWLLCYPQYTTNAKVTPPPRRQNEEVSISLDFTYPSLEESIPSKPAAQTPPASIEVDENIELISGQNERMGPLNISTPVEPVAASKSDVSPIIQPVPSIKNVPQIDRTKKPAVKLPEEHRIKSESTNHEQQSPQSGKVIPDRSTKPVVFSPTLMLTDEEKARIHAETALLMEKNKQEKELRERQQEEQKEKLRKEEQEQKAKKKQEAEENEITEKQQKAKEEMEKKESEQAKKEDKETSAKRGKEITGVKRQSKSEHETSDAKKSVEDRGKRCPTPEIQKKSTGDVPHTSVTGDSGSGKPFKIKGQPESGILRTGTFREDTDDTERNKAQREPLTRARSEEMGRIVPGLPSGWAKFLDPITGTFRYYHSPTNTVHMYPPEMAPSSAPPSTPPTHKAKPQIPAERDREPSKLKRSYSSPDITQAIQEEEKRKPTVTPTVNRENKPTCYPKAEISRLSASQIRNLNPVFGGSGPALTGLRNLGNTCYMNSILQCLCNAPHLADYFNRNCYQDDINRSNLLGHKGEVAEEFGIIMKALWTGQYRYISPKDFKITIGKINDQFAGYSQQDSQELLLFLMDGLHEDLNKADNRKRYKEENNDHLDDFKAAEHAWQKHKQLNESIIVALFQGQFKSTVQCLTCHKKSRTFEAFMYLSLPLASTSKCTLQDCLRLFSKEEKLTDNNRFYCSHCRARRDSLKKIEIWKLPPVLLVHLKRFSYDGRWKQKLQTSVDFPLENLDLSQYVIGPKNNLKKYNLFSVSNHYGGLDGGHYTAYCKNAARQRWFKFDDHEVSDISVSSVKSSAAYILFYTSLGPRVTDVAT
Procedure, shortened: as §1

USP9X = USP9X (UniProt Q93008)
Chain of USP9X (Q93008 whole entry): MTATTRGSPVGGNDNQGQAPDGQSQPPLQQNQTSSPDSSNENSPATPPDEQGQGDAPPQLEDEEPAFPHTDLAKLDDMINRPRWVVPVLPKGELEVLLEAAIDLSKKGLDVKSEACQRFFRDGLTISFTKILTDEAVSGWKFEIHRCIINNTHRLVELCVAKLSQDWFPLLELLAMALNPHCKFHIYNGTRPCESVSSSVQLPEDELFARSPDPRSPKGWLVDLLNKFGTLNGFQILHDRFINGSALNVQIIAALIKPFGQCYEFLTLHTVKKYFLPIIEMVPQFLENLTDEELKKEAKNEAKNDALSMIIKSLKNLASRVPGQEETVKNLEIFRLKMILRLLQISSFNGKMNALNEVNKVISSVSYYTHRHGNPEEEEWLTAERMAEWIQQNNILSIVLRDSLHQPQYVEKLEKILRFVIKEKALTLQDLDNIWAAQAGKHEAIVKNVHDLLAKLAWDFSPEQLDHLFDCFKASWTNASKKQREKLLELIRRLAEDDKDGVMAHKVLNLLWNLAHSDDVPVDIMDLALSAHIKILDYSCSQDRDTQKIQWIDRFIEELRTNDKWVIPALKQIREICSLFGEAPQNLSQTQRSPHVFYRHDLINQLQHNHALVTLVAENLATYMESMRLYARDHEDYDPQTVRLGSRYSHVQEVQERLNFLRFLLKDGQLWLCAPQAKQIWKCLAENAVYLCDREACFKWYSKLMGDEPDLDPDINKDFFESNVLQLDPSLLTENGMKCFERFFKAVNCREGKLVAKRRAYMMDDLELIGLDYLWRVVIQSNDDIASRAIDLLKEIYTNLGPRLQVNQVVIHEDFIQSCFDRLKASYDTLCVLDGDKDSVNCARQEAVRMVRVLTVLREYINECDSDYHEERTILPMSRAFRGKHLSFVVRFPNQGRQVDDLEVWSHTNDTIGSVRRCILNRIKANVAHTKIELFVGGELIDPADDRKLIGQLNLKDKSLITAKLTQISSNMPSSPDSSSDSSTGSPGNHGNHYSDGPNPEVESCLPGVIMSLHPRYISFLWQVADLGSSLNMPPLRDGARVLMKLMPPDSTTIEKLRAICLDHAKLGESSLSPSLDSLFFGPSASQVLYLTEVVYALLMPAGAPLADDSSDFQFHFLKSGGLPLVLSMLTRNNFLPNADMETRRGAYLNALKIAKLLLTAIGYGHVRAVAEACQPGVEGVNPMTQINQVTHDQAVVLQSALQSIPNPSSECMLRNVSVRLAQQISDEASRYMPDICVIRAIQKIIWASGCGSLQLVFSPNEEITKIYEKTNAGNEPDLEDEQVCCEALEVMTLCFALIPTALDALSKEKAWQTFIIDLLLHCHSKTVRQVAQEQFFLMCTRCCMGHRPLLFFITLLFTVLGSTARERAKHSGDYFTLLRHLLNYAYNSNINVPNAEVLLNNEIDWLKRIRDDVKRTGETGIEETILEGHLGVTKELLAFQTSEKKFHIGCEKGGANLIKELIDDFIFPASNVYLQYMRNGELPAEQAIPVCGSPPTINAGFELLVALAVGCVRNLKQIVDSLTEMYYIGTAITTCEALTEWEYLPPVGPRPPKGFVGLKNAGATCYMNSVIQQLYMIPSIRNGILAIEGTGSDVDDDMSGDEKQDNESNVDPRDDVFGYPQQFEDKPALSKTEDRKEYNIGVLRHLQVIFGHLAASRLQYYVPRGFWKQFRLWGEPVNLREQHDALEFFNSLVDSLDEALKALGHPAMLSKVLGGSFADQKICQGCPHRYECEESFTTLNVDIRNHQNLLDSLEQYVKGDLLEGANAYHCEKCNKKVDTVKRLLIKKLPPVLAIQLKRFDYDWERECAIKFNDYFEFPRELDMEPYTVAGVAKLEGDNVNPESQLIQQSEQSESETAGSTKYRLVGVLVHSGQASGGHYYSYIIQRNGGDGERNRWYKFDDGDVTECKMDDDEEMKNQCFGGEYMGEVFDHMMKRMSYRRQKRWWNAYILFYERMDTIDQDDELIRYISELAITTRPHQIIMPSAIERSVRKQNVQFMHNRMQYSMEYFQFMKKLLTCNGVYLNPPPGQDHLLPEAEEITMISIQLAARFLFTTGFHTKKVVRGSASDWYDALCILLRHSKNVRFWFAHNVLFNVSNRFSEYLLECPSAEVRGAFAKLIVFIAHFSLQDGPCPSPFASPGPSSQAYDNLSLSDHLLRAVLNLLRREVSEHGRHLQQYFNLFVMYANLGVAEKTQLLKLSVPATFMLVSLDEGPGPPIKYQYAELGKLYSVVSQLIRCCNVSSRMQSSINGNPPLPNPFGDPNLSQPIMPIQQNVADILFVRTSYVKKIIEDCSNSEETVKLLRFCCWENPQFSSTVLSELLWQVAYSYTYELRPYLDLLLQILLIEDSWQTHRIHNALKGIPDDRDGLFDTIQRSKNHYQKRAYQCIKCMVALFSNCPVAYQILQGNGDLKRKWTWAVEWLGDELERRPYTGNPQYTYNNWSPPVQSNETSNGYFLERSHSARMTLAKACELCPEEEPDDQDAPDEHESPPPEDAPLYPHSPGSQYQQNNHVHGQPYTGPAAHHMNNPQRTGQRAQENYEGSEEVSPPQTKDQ
Procedure, shortened: as §1

UniProt O00487 = target: UniProt O00487
Chain of UniProt O00487 (O00487 whole entry): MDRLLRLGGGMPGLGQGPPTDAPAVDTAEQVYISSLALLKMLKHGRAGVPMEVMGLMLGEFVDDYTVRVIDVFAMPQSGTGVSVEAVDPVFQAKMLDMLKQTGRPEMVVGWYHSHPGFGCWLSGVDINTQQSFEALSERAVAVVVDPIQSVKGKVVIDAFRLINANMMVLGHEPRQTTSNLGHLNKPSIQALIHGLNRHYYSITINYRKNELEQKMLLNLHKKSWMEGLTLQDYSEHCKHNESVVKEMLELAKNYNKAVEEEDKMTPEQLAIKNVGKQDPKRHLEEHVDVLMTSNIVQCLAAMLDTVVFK
Procedure, shortened: as §1

Measured: log2 ratio of Biotin-Ahx-Ub-VS probe labelling

Cl.O=C(CCl)N1CCC(n2nc3ccccc3n2)CC1
active: USP7 -1.88
inactive: USP42 0.181 | USP46 -0.321 | USP47 -0.894 | USP48 -0.485 | USP5 -0.467 | USP54 -0.186 | USP8 -0.518 | USP9X -0.485 | UniProt O00487 -0.114
